# YopH inh = YopH (Yersinia) phosphatase inhibition. fluorescence Ex485/Em525. inhibition, % (concentration not given with the values). hit rate 0.16% among 140,000. AID 898; in the data active = inhibition above about 50%
# RmlCD inh mix = mixture blocks RmlC and RmlD coupled enzyme activity. RmlC/RmlD coupled enzyme inhibition, 384-well mixture HTS. inhibition, % at 5.5 µM. hit rate 0.39% among 110,000. AID 1532; in the data active = inhibition above about 30%, passing the limit was not always enough
# A number is an active result; n = inactive; x = no result given. Rows were chosen to be rich in hits. Some 0.44% of all compounds tested hit in one or more screens of this group.
SMILES,YopH inh,RmlCD inh mix
COc1ccc(OC)c(NC(=O)c2cc(-c3ccc(C)cc3O)n[nH]2)c1,91.6,n
Cc1[nH]n(-c2ccccc2)c(=O)c1Sc1ccc(Cl)cc1,n,n
O=C(N/N=C/c1ccc(Br)cc1)c1ccccc1-n1cccc1,n,n
NC(=O)CC(NC(=O)Cc1ccc(Br)cc1)c1ccc(NCc2ccc(F)cc2)c([N+](=O)[O-])c1 (stereo not given),x,n
CCC(=O)Oc1ccc2oc(=O)cc(C)c2c1,n,x
COC(=O)c1cccc(NC(=O)CN2CCN(Cc3ccccc3)CC2)c1,n,n
CC(=O)Nc1ccc(N2C(C(C)=O)=NN(c3ccc(Cl)cc3)C2c2sccc2C)cc1 (stereo not given),n,n
O=C(/C(=C(\[O-])c1ccccc1)[n+]1ccc2ccccc2c1)c1ccccc1,69,x
CCOC(=O)COc1cc(=O)n(CC)c2ccccc12,52,n
O=C(c1ccco1)[C@@H]1[C@@H]2C(=O)N(c3ccc(F)cc3)C(=O)[C@@H]2C2c3ccccc3C=CN21 (stereo not given in full),73.7,n
COc1ccc(N=CC2=C(Nc3ccc(OC)cc3)c3c(C)nn(-c4ccccn4)c3CC2)cc1,50.9,60.9
CCCCCCc1cc2cc(-c3nnc(-c4cc(OC)c(OC)c(OC)c4)o3)c(=O)oc2cc1O,n,68.8
COc1ccccc1NC(=O)c1sc2ncn(Cc3cccc(C)c3)c(=O)c2c1C,n,66
O=C1c2cccc3c(O)ccc(c23)C(=O)N1Cc1ccccc1,n,n
CN1CCc2cc3c(c4c2[C@H]1[C@H](O)c1ccccc1-4)OCO3,101.0,n
CCOc1cc(C(=O)OCC(=O)Nc2ncc(Cl)c(C)c2Cl)ccc1OCC(=O)N1CCOCC1,n,x
CCOC(=O)c1sc2nc(N3CCCC3)c3c(c2c1N)CC(C)(C)OC3,n,45
Nc1c(NCc2ccccc2F)c(=O)[nH]c(=O)n1Cc1ccccc1,64.0,n
CCc1ccc2[nH]c3nc(SCc4nnc(-c5ccc(C)cc5)o4)nnc3c2c1,n,n
Cc1ccc(-n2c(CSc3nc(C)cc(C)n3)nnc2SCC(=O)NCc2ccco2)cc1,n,n
Cc1c([N+](=O)[O-])c([N+](=O)[O-])nn1CC(=O)N1CCCCC1,n,x
Cn1c(/C=N/c2nc3ccccc3[nH]2)nc2ccccc21,n,n
CCOC(=O)C(O)(CC(=O)c1ccc(OC)cc1)C(F)(F)F (stereo not given),n,n
CC(=O)[C@@H]1[C@@H]2C(=O)N(C3CCCCC3)C(=O)[C@@H]2C2c3ccccc3C=CN21 (stereo not given in full),n,n
CC(=O)N1N=C(c2ccc3ccccc3c2)OC1(C)C,n,x
SMILES,YopH inh,RmlCD inh mix
COc1ccc(/C=N/NC(=O)Cn2cnc3ccccc3c2=O)cc1OC,n,x
COc1ccccc1C(=O)NCCCN1CCCC1=O,n,n
Cc1[nH]c2ccccc2c1C(=O)C(=O)N1CC=C(c2ccccc2)CC1,n,x
Cc1cc(=O)[nH]c2c(C)c(N)ccc12,n,58.7
Cc1cccc(C(=O)NC(=S)Nc2ccc(N3CCOCC3)cc2)c1,n,x
Cc1c(O)c(CN2CCCCC2)cc2c1oc(=O)c1ccccc12,n,x
CCOC(=O)N/N=C/C=C/c1ccccc1,n,x
O=C(c1ccco1)N1CCN(CC(=O)N2CCCc3c2c(=O)oc2ccc(O)cc32)CC1,53,n
COc1cc(-c2cc(C(=O)O)c3cc4c(cc3n2)OCCO4)cc(OC)c1OC,n,n
CC1=CC(=C(C#N)c2nc3ccccc3s2)C=C(C)N1c1ccc(F)cc1,65.2,x
CCCC(=O)Nc1cc(OC)c(OC)cc1C(=O)O,n,n
CCN(CC)c1ccc(N=Cc2ccc(N(CC)CC)cc2O)cc1,n,n
Cc1cc(C)nc(NC(=O)c2cc([N+](=O)[O-])cc([N+](=O)[O-])c2)n1,n,x
CCOC(=O)C(NC(=O)Nc1ccc(C(N)=O)cc1)(c1ccccc1)C(F)(F)F (stereo not given),n,x
CCOC(=O)C1=C(C)NC2(O)c3ccccc3C(=O)C12O (stereo not given),67.6,n
O=C1CC(N(O)c2ccccc2)C(=O)N1c1cc(Cl)cc(Cl)c1 (stereo not given),n,n
O=C1NCCCC1C(=O)Nc1ccccc1C(F)(F)F (stereo not given),n,n
CN(C(=O)c1ccco1)c1nc2c(s1)CCCC2,n,n
O=C1C(N2CCOCC2)=C(n2nnc3ccccc32)C(=O)c2ccccc21,69,n
O=C1c2ccccc2C(=O)N1CSc1nnc2c3ccccc3n(CCc3ccccc3)c2n1,n,n
CCCc1cc(-n2cnc3ccccc32)n2c(nc3ccccc32)c1C#N,n,n
Cc1ccc(SCCN2CCN(CC(C)C)CCC2=O)cc1,x,n
Cc1cc(C)nc(SCC(=O)Oc2ccc3oc(=O)cc(C)c3c2)n1,51.5,n
CCN(CC)S(=O)(=O)c1cccc(NC(=O)c2ccc(-n3nc(C)cc3C)cc2)c1,n,x
CCOC(=O)C1=C(C)NC(C)=C(C(=O)OCC)C1/C=C/c1ccccc1,n,n
